This passage reports activity change (Venus) and activity change (mCherry) results from PubChem BioAssay AID1053133 (Broad Institute, 2014).

Where “and” joins values, the source holds several entries; their conditions need not be identical. Identical values can stand only once. Hit rate of the full screen: of about 89,000 compounds, about 10 (0.01%) were called active. Roughly 10% stayed inconclusive and do not appear here. Rule as the data show it: active = activity change below about -37% (passing the limit was not always enough); inconclusive = no clear call, values can overlap the other calls; tested in A549 cells. A selection follows.

The assay is described as follows: blocks a specific stage of Vaccinia orthopoxvirus infection, primary screen, cell-based, single point (AID 1053133). The conditions noted are these: Vaccinia-infected cells, mCherry/Venus stage reporter fluorescence, stronger effect = lower value, concentration not given here; activity change (Venus): measured here: Venus reporter, other viral stage.
As for `CCS(=O)(=O)Nc1ccc2c(c1)C(=O)N(C)[C@H]1CC[C@H](CC(=O)NCc3ccccc3F)O[C@H]1CO2`, the activity change (Venus) is 8.23% and the activity change (mCherry) was -6.34% (inactive).

Consider `O=C(C[C@H]1C=C[C@H](NC(=O)CC2CC2)[C@@H](CO)O1)NCc1ccccc1`, for which the activity change (Venus) is 4.6% and the activity change (mCherry) was 4.83% (inactive).

`Cc1noc(C)c1NC(=O)N[C@@H]1CC[C@H](CCNC(=O)C2CCC2)O[C@@H]1CO`: the activity change (Venus) amounted to 3.06% and the activity change (mCherry) is -10.7% (inactive).

In the case of `CO[C@H]1CN(C)C(=O)c2ccc(NC(=O)C3CC3)cc2OC[C@@H](C)N(Cc2ccc(F)cc2)C[C@@H]1C`, the activity change (Venus) was -14.9% and the activity change (mCherry) was -29.4% (inactive).

In the case of `CC(=O)N1[C@@H]2Cn3c(ccc(C4=CCCC4)c3=O)[C@H]1[C@@H](C(=O)NC1CCC1)[C@@H]2CO`, the activity change (Venus) amounted to 2.6% and the activity change (mCherry) is 11.3% (inactive).

On to `O=C(Cc1cccnc1)N1CC(=O)N2[C@H](CO)[C@H](c3ccc(C#CC4CCCC4)cc3)[C@@H]2C1`, for which the activity change (Venus) was -12.7% and the activity change (mCherry) was -12.6% (inactive).

For `O=C(N[C@@H]1CC[C@H](CCn2cc(-c3ccccn3)nn2)O[C@@H]1CO)c1ccccc1`, the activity change (Venus) is -0.983% and the activity change (mCherry) is 0.892% (inactive).

As for `O=C(NC[C@H]1CC[C@H]2[C@H](CN2Cc2cccc(Cl)c2)O1)C1CC1`, the activity change (Venus) was 6.08% and the activity change (mCherry) was 4.96% (inactive).

`CN(C)C(=O)c1cccc(-c2ccc3c(c2)[C@@H]2[C@@H](CCN2Cc2nccs2)[C@@H](CO)N3)c1`: the activity change (Venus) was -3.17% and the activity change (mCherry) is -14.5% (inactive).

Consider `O=C(C[C@@H]1CC[C@@H]2[C@H](COC[C@H](O)CN2Cc2ccc(F)cc2)O1)NCc1ccncn1`, for which the activity change (Venus) is 9.14% and the activity change (mCherry) was 13.7% (inactive).

For the compound `CN1CCN(C(=O)C[C@H]2CC[C@H]3[C@@H](COC[C@H](O)CN3CC3CCCC3)O2)CC1`, the activity change (Venus) was -10.7% and the activity change (mCherry) is -14.5% (inactive).

`CCCc1cn(CC[C@@H]2CC[C@@H](NC(=O)CCN3CCCCC3)[C@H](CO)O2)nn1`: the activity change (Venus) was 6.3% and the activity change (mCherry) is 4.68% (inactive).

For the compound `COc1ccc(-c2cn(CC[C@H]3CC[C@@H](NC(=O)CCN4CCCCC4)[C@H](CO)O3)nn2)cc1`, the activity change (Venus) stood at 12% and the activity change (mCherry) is 0.142% (inactive).

In the case of `N#C[C@@H]1[C@H](c2ccccc2-c2cccc(F)c2)[C@@H](CO)N1C(=O)CN1CCOCC1`, the activity change (Venus) was found to be 4.69% and the activity change (mCherry) is 12.6% (inactive).

On to `CO[C@H]1CN(C)C(=O)c2ccc(NC(=O)c3ccccc3F)cc2OC[C@H](C)N(C(=O)c2ccccc2F)C[C@H]1C`, for which the activity change (Venus) stood at 2.58% and the activity change (mCherry) is -1.92% (inactive).

`Cc1cc(C(=O)Nc2ccc3c(c2)C(=O)N(C)[C@@H]2CC[C@@H](CC(=O)NC4CCCC4)O[C@@H]2CO3)no1`: the activity change (Venus) came out at 8.29% and the activity change (mCherry) was 8.19% (inactive).

For `O=C(C[C@@H]1CC[C@@H]2[C@H](COC[C@H](O)CN2C(=O)Nc2cccc(Cl)c2)O1)NCCCN1CCOCC1`, the activity change (Venus) was 5.06% and the activity change (mCherry) was 10% (inactive).

Take `CCC(=O)N1CCC2(CC1)CN(S(C)(=O)=O)[C@@H](CO)c1c2c2ccc(OC)cc2n1C`: the activity change (Venus) turned out to be 7.75% and the activity change (mCherry) is 14.3% (inactive).

Regarding `CC(C)CC#Cc1ccc2c(c1)O[C@H](CN(C)C(=O)Cc1cccnc1)[C@H](C)CN([C@@H](C)CO)S2(=O)=O`, the activity change (Venus) is -21.5% and the activity change (mCherry) is -32.3% (inactive).

For `O=C(Cc1ccccn1)N[C@H]1CC[C@H](CCn2cc(-c3ccc(F)cc3)nn2)O[C@H]1CO`, the activity change (Venus) is 1.48% and the activity change (mCherry) was 5.56% (inactive).

On to `NCC[C@@H]1CC[C@@H](NC(=O)C2CCCC2)[C@H](CO)O1`, for which the activity change (Venus) is 0.29% and the activity change (mCherry) is -7.04% (inactive).

On to `COc1ccc(NC(=O)Nc2ccc3c(c2)C(=O)N([C@@H](C)CO)C[C@H](C)[C@H](CN(C)S(=O)(=O)c2ccccc2)OCCCC[C@@H](C)O3)cc1`, for which the activity change (Venus) is -1.69% and the activity change (mCherry) is -0.413% (inactive).

As for `C[C@@H]1CN([C@H](C)CO)C(=O)c2cc(-c3ccccc3)cnc2O[C@H]1CN(C)C(=O)NC1CCCC1`, the activity change (Venus) is -2.73% and the activity change (mCherry) is 1.1% (inactive).

As for `CCC(=O)N1CCC2(CC1)CN(Cc1cc(F)ccc1F)[C@@H](CO)c1c2c2ccc(OC)cc2n1C`, the activity change (Venus) was -2.18% and the activity change (mCherry) was 15.8% (inactive).

Consider `O=C(C[C@H]1CC[C@@H]2[C@H](COC[C@H](O)CN2C(=O)c2ccc3c(c2)OCO3)O1)NC1CCC1`, for which the activity change (Venus) was determined as 9.5% and the activity change (mCherry) was 3.32% (inactive).

On to `O=C(Nc1ccccc1F)N[C@H]1CC[C@@H](CCNS(=O)(=O)c2ccc(F)cc2)O[C@@H]1CO`, for which the activity change (Venus) was -12.7% and the activity change (mCherry) is -16.7% (inactive).

`O=C(C[C@H]1C=C[C@H](NC(=O)Nc2cc(F)ccc2F)[C@H](CO)O1)Nc1ccccc1`: the activity change (Venus) is -0.0195% and the activity change (mCherry) was -4.16% (inactive).

As to `COc1ccc2c3c(n(C)c2c1)[C@@H](CO)N(C(=O)c1ccc(F)cc1)CC31CN(C(=O)c2ccc(F)cc2)C1`, the activity change (Venus) was -9% and the activity change (mCherry) was -10.3% (inactive).

With `COc1cccc(-c2ccc(CC[C@H]3O[C@H]4CC[C@@H](CO)O[C@H]4C[C@@H]3NS(C)(=O)=O)cc2)c1`, the activity change (Venus) is -32% and the activity change (mCherry) was -32.8% (inactive).

As for `O=C(C[C@@H]1CC[C@H]2[C@@H](COC[C@H](O)CN2Cc2ccc(F)cc2)O1)N1CCc2ccccc2C1`, the activity change (Venus) is -6.62% and the activity change (mCherry) was -6.87% (inactive).

Turning to `CN(C)CC(=O)N1[C@H](CO)[C@@H](c2ccc(-c3cccc(C(=O)N(C)C)c3)cc2)[C@@H]1C#N`, the activity change (Venus) was -1.53% and the activity change (mCherry) was 8.67% (inactive).

For the compound `O=C(c1ccncc1)N1C[C@H]2[C@@H](c3ccccc31)[C@H](CO)N2C(=O)Nc1ccc(F)cc1`, the activity change (Venus) was 5.09% and the activity change (mCherry) was 11% (inactive).

Regarding `COCC(=O)Nc1ccc2c(c1)C(=O)N(C)[C@@H]1CC[C@H](CC(=O)NCC3CC3)O[C@H]1CO2`, the activity change (Venus) came out at 3.16% and the activity change (mCherry) is 15.4% (inactive).

As for `O=C(c1ccncc1)N1C[C@H]2[C@@H](c3ccccc31)[C@H](CO)N2C(=O)c1ccccn1`, the activity change (Venus) was found to be 2.97% and the activity change (mCherry) was 10.6% (inactive).

As to `COc1ccc2c3c([nH]c2c1)[C@@H](CO)N(Cc1ccccc1F)CC31CN(C(=O)C2CC2)C1`, the activity change (Venus) is 19.6% and the activity change (mCherry) is 12.9% (inactive).

`CCCN(C)C[C@@H]1Oc2ncc(-c3cccc(C(=O)N(C)C)c3)cc2C(=O)N([C@H](C)CO)C[C@@H]1C`: the activity change (Venus) came to 1.46% and the activity change (mCherry) was 23.1% (inactive).

In the case of `C[C@@H]1CN([C@@H](C)CO)S(=O)(=O)c2ccc(-c3ccc(F)cc3)cc2O[C@@H]1CN(C)CC1CC1`, the activity change (Venus) was -14.3% and the activity change (mCherry) was -33.2% (inactive).

Regarding `Cn1cnc(S(=O)(=O)N2C[C@@H]3N[C@H](C2)C3c2ccc(/C=C/c3ccccc3)cc2)c1` (stereo partly drawn), the activity change (Venus) is 2.7% and -14.5%; the activity change (mCherry) is 7.98% (inactive) and -24.7% (inactive).

With `C[C@H](CO)N1C[C@H](C)[C@@H](CN(C)C(=O)Cc2ccncc2)Oc2ncc(C3=CCCCC3)cc2C1=O`, the activity change (Venus) is -16% and the activity change (mCherry) is -18.8% (inactive).

Turning to `CCC(=O)N1CC2(C1)[C@H](c1ccccc1)[C@@H](CO)N2C(=O)c1ccccc1`, the activity change (Venus) is -1.49% and the activity change (mCherry) is -4.89% (inactive).

As for `COc1ccc(-c2ccc3n(c2=O)C[C@@H]2[C@@H](CO)[C@H](C(=O)Nc4ccccc4)[C@H]3N2C)cc1`, the activity change (Venus) is 4.65% and the activity change (mCherry) is -0.0885% (inactive).

Take `CO[C@H]1CN(C)C(=O)c2ccc(NC(=O)c3ccno3)cc2OC[C@@H](C)N(S(C)(=O)=O)C[C@H]1C`: the activity change (Venus) came to 16.7% and the activity change (mCherry) is 24.5% (inactive).

Take `Cc1ccc(F)cc1S(=O)(=O)N[C@@H]1CCN(Cc2ccc(-c3ccccc3)cc2)C1`: the activity change (Venus) was -24.3% and the activity change (mCherry) is -23.2% (inactive).

Regarding `C[C@@H](NC(=O)C[C@H]1C[C@@H]2c3cc(NC(=O)Nc4ccccc4F)ccc3O[C@@H]2[C@H](CO)O1)c1ccccc1`, the activity change (Venus) amounted to 0.165% and the activity change (mCherry) is 4.14% (inactive).

As for `O=C(C[C@@H]1C[C@H]2c3cc(NC(=O)NC4CCCCC4)ccc3O[C@H]2[C@H](CO)O1)NCc1ccncc1`, the activity change (Venus) was 10.9% and the activity change (mCherry) was -4.22% (inactive).

In the case of `COc1ccccc1NC(=O)N(C)C[C@H]1Oc2cc(Br)ccc2S(=O)(=O)N([C@H](C)CO)C[C@@H]1C`, the activity change (Venus) was -7.91% and 3.04%; the activity change (mCherry) is -12.3% (inactive) and -2.64% (inactive).

On to `O=C(C[C@@H]1CC[C@@H]2[C@H](COC[C@H](O)CN2C(=O)C2CC2)O1)NCc1ccncc1`, for which the activity change (Venus) is -2.42% and the activity change (mCherry) was 0.733% (inactive).

As to `COCC#Cc1ccc2c(c1)O[C@@H](CN(C)C(=O)Nc1ccccc1F)[C@H](C)CN([C@H](C)CO)S2(=O)=O`, the activity change (Venus) was determined as 11.6% and the activity change (mCherry) is 9.91% (inactive).

As to `CN1C(=O)c2cc(NC(=O)c3ccccc3)ccc2OC[C@H]2O[C@@H](CC(=O)O)CC[C@@H]21`, the activity change (Venus) turned out to be 4.29% and the activity change (mCherry) is 9.5% (inactive).

For `O=C(c1ccccn1)N1CC2(C1)[C@H](c1ccccc1)[C@H](CO)N2C(=O)C1CCCC1`, the activity change (Venus) was -9.04% and the activity change (mCherry) is -13.9% (inactive).

Consider `Cc1noc(C)c1NC(=O)N[C@@H]1CC[C@H](CC(=O)Nc2ccccc2)O[C@H]1CO`, for which the activity change (Venus) amounted to 10.3% and the activity change (mCherry) is 4.56% (inactive).

Regarding `COc1ccc2c3c([nH]c2c1)[C@@H](CO)N(C(=O)c1cccc(F)c1)CC31CN(C(C)=O)C1`, the activity change (Venus) is -6.3% and the activity change (mCherry) was 16.8% (inactive).

With `CCC(=O)Nc1ccc2c(c1)OC[C@@H](C)N(Cc1ccccn1)C[C@H](C)[C@@H](OC)CN(C)C2=O`, the activity change (Venus) was determined as 5.46% and the activity change (mCherry) is 6.05% (inactive).

For the compound `C[C@@H]1CN([C@H](C)CO)S(=O)(=O)c2ccc(C#CCC3CCCC3)cc2O[C@H]1CN(C)Cc1ccc(C(=O)O)cc1`, the activity change (Venus) is -4.35% and the activity change (mCherry) is 11.2% (inactive).

With `O=C(C[C@H]1CC[C@@H]2[C@H](COC[C@@H](O)CN2CC2CC2)O1)NCC1CC1`, the activity change (Venus) is 15.8% and the activity change (mCherry) was 11.7% (inactive).

In the case of `C[C@H](CO)N1C[C@H](C)[C@@H](CN(C)C(=O)Nc2ccc3c(c2)OCO3)OCCCC[C@H](C)Oc2ccc(NS(=O)(=O)c3cn(C)cn3)cc2C1=O`, the activity change (Venus) worked out at 3.74% and the activity change (mCherry) was 11.2% (inactive).

Regarding `CO[C@H]1CN(C)C(=O)c2ccc(NC(=O)c3cc(C)on3)cc2OC[C@@H](C)NC[C@@H]1C`, the activity change (Venus) came out at 4.97% and the activity change (mCherry) was 2.62% (inactive).

`CCCc1cn(CC[C@H]2CC[C@@H](NS(=O)(=O)c3ccccc3Cl)[C@@H](CO)O2)nn1`: the activity change (Venus) turned out to be 1.1% and the activity change (mCherry) is 5.97% (inactive).

In the case of `CCNC(=O)[C@H]1[C@H](CO)[C@H]2Cn3c(ccc(/C=C/c4ccccc4)c3=O)[C@@H]1N2C(=O)C1CCC1`, the activity change (Venus) is 12.9% and the activity change (mCherry) is 11.2% (inactive).
